HT1080 IDH1KD tx – qHTS for induction of synthetic lethality in tumor cells producing 2HG: qHTS for the HT-1080-IDH1KD cell line | HT-1080 IDH1 knockdown viability, ATP luminescence, 48 h | hit rate 2% among 360,000 | Potency, µM (highest dose often 46.1 µM), for inactives: top-dose activity, negative = toxicity, most hits filed as cytotoxic;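 note: 0% = DMSO wells and -100% = cell-free medium wells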
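Luminescent ATP read-out (CellTiter-Glo, 10 min at room temperature) after 48 h compound exposure at 37 °C gave viability of IDH1-knockdown HT-1080 cells. Activity was normalised to DMSO and cell-free wells, then fitted as concentration-response curves.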
KB-V1 cytotox – qHTS assay for MDR1-selective chemotherapeutics: Primary screen using the drug-selected MDR subline cells KB-V1; KB-V1 MDR cells viability, CellTiter-Glo, 72 h; Potency, µM (highest dose often 46.1 µM), hits mostly cytotoxic; hit rate 3.4% among 400,000; AID 1347076, 2019; note: % is set by controls: 0 for no effect and ±100 for the full control effect; nearly all actives have a fitted effect of over 60% in size
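KB-V1, DMEM (no phenol red) + 10% FBS; cpd pin-transferred, titration series; 72 h, 37 degrees C; CellTiter-Glo, luminescence. Data normalized, curve-fit.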
SW480 rereplic – A quantitative high throughput screen for small molecules that induce DNA re-replication in SW480 colon adenocarcinoma cells | SW480 DNA re-replication, Hoechst DNA content imaging, 48 h | Potency, µM (titrated, usually from 46.1 µM), inactives show at the top dose re-replication activation, actives largely listed as activators | hit rate 1.8% among 340,000 | AID 624297, 2012; note: % of control where 0% means no effect; nearly all actives have a fitted effect of over 55% in size
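Per well, 250 cells were exposed to pinned compound for 48 hr. Nuclear DNA was visualised with Hoechst (40 min, 37 C) and total object intensity recorded by fluorescence scanning.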
HT1080NT lethal – qHTS for induction of synthetic lethality in tumor cells producing 2HG: qHTS for the HT-1080-NT fibrosarcoma cell line. HT-1080-NT fibrosarcoma viability, CellTiter-Glo ATP luminescence, 48 h. Potency, µM (titrated, usually from 46.1 µM), inactives show top-dose activity, negative = less viability, actives largely listed as cytotoxic. hit rate 1.6% among 360,000;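 note: NT is the 2HG producing partner of a matched IDH1 knockdown line; 0% = DMSO-treated cells and -100% = media-only wells without cells; nearly all actives have a fitted effect of over 55% in size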
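HT-1080-NT fibrosarcoma cells (2HG-overproducing), 750 cells/well in RPMI with 5% FBS, dosed after 2 h and incubated 48 h at 37C. CellTiter-Glo luminescence normalized to DMSO and no-cell wells; concentration-response curves fitted and classed.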
KB-3-1 cytotox – qHTS assay for MDR1-selective chemotherapeutics: Primary screen using the parental adenocarcinoma cell KB-3-1; KB-3-1 viability, CellTiter-Glo ATP luminescence, 72 h; hit rate 1.4% among 400,000; Potency, µM (titrated, usually from 46.1 µM), actives largely listed as cytotoxic; note: % is set by controls: 0 for no effect and ±100 for the full control effect; nearly all actives have a fitted effect of over 60% in size
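Using CellTiter-Glo luminescence, growth of non-resistant KB-3-1 adenocarcinoma cells is assessed 72 h after pin-tool compound addition at 37 °C. Normalized responses across the concentration series yield fitted curves.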
MCF10A rereplic – A quantitative high throughput screen for small molecules that induce DNA re-replication in MCF 10a normal breast cells. MCF 10A DNA re-replication, Hoechst nuclear intensity, 48 h. Potency, µM (highest dose often 46.1 µM), for inactives: at the top dose activity, positive = re-replication, usual class: activators. hit rate 2.9% among 350,000. AID 624296, 2012; note: % of control where 0% means no effect; nearly all actives have a fitted effect of over 50% in size
* hit, by the source's call; i = inactive; ? = inconclusive; nt = no result given; [ ] = remark or other dose. In the library only some 7.9% were active in any assay of this set; here they are far more common. Calls come from the whole dose curve; as a rule, active = well fitted curve in the direction sought with a large enough effect; inconclusive = small, poorly fitted or top-dose-only effect, or another doubt; inactive = no such curve, though single readings can be large; an effect the other way counts as inactive or inconclusive. Potency is the fitted concentration of half-maximal effect.

SMILES	HT1080 IDH1KD tx	KB-V1 cytotox	SW480 rereplic	HT1080NT lethal	KB-3-1 cytotox	MCF10A rereplic
Cc1cc(C)c(NC(=O)CN2C(=O)C3(SCC(=O)N3c3ccc(F)cc3)c3ccccc32)c(C)c1 (configuration not stated)	nt	14.6µM*	nt	nt	i	nt
CSc1nnc(-c2cccn(Cc3ccccc3)c2=O)o1	9.6%	i	16.1%	-1.9%	i	-1.0%
N#Cc1cccc(OC2=NS(=O)(=O)c3ccccc32)c1	nt	?	nt	nt	i	nt
CCN(C(=O)CSc1nc2ccccc2n1CC(=O)N1CCCC(C)C1)c1ccccc1 (configuration not stated)	nt	i	nt	nt	i	nt
O=C(CSc1nc(-c2ccccc2)nn1C(=O)c1ccccc1)Nc1cccc([N+](=O)[O-])c1	1.9%	20.6µM*	-7.9%	-0.8%	?	4.7%
NNC(=O)c1ccc(CSc2cccc3cccnc23)cc1	-2.0%	i	-0.8%	-6.0%	i	14.9%
OC(COC(c1ccccc1)c1ccccc1)CN1CCc2ccccc2C1 (configuration not stated)	?	?	29.2%	-30.1%	i	?
CCNC(=O)/C(C#N)=C/c1c(N2CCN(C)CC2)nc2c(C)cccn2c1=O	-0.7%	i	?	4.1%	i	-14.0%
Cc1cccc(C(=O)Nc2c(-c3ccc(F)cc3)nc3ccccn23)c1	nt	i	nt	nt	i	nt
CCOc1ncccc1C(=O)Nc1ccc(C)c(S(=O)(=O)N2CCCCCC2)c1	-18.0%	?	-14.7%	-9.5%[9.24 µM]	?	9.2µM*
CCOC(=O)N/N=C\c1ccccc1OC/C=C/c1ccccc1	?	i	?	?	i	?
CC(O)(c1ccc(F)c(F)c1)c1nc(-c2ccc(Cl)cc2)cs1 (configuration not stated)	23.1µM*	i	nt	?	i	nt
CCc1ccc(Nc2nnc(SCC(=O)Nc3sccc3C(N)=O)s2)cc1	?	?	?	-29.9%	?	16.4µM*
CS(=O)(=O)N(CC(=O)NCCc1ccccc1)c1cccc([N+](=O)[O-])c1	-0.5%	i	-33.9%	1.1%	i	0.651µM*
O=C(c1cccc(S(=O)(=O)N2CCOCC2)c1)N1CCN(Cc2ccc3c(c2)OCO3)CC1	-11.4%	?	-3.2%	2.5%	i	1.2%
COc1cccc(CNC(=O)Cn2c(=O)ccc3cc(S(=O)(=O)N4CCCC4)ccc32)c1	nt	i	nt	nt	i	nt
CC1(C(=O)NCc2ccccc2)Cc2c(-c3ccc(C(N)=O)cc3)ccnc2O1 (configuration not stated)	1.46µM*	i	nt	?	8.2µM*	nt
COc1cc(OC)c(CN2CCC(Cc3ccccc3)CC2)cc1Br	-23.0%	i	19.2%	-26.2%	?	11.6µM*
CCOC(=O)c1c(-c2ccc(C)o2)csc1NC(=S)NC(=O)N(C)C	12.6µM*	i	?	10µM*	i	?
O=C(NC(NC(=S)N1CCOCC1)C(Cl)(Cl)Cl)c1ccc(Cl)cc1 (configuration not stated)	?	13µM*	5.0%	-28.4%	i	-0.3%
C=CCNC(=O)Cc1c(OC)ccc2cc(Br)ccc12	-12.3%	20.6µM*	2.1%	-12.7%	?	-0.7%
CCCN(CCC)CC(O)Cn1cc(/C=C/C(=O)c2ccc(OCC)cc2)c2ccccc21 (configuration not stated)	nt	?	nt	nt	i	nt
Clc1cccc(OCCN2CCOCC2)c1	-10.4%	i	1.0%	5.1%	i	1.8%
N#Cc1cc2c(=O)n3ccccc3nc2n(-c2ccc(Cl)cc2)c1=O	0.9%	i	?	-1.6%	i	0.517µM*
Cc1cc(N2CCN(c3ccc([N+](=O)[O-])c4cccnc34)CC2)c2ccccc2n1	?	?	8.5%	?	16.4µM*	?
SMILES	HT1080 IDH1KD tx	KB-V1 cytotox	SW480 rereplic	HT1080NT lethal	KB-3-1 cytotox	MCF10A rereplic
CC(O)CNc1ccc(-c2nn(C)c(=O)c3ccccc23)cc1[N+](=O)[O-] (configuration not stated)	-12.8%	6.51µM*	-4.2%	-16.0%	9.2µM*	4.1%
Cc1ccc(-n2c(COc3ccccc3)nnc2SCC(=O)O)cc1	-1.4%	i	nt	10.5%	i	nt
CCCCNC(=O)CSc1nc2ccccc2n1S(=O)(=O)c1ccc(Br)cc1	18.4%	i	2.0%	20.6%	i	-41.0%
O=C(NNC(=O)C(c1ccccc1)c1ccccc1)c1ccccn1	?	?	4.11µM*	?	?	?
COc1ccc(CCn2c(=N)c(C(=O)NCC3CCCO3)cc3c(=O)n4cccc(C)c4nc32)cc1 (configuration not stated)	-2.2%	?	5.8µM*	1.5%	?	2.91µM*
Cc1cccc(CSc2cccc3cccnc23)c1	?	?	6.51µM*	?	?	?
N#C/C(=C\c1c(Oc2ccc(Cl)cc2)nc2ccccn2c1=O)C(=O)NC1CCS(=O)(=O)C1 (configuration not stated)	?	i	?	-12.7%	?	5.17µM*
O=C(Cn1c(SCCOc2ccccc2)nc2ccccc21)N1CCOCC1	nt	i	nt	nt	i	nt
CCC(C)c1ccc(NC(=O)C2CC3CCC2C3)cc1 (configuration not stated)	-13.5%	i	?	-23.5%	i	7.31µM*
COc1ccccc1CNC(=O)C1CCN(S(=O)(=O)c2ccc3c(c2)NC(=O)CO3)CC1	0.4%	i	-20.0%	1.0%	i	-5.3%
CSc1nc(-c2ccc(Cl)cc2)c(C#N)c(=O)[nH]1	-7.5%	i	20.5%	-10.5%	i	-9.5%
O=C(N/N=C1\CCSc2ccc(F)cc21)c1cccnc1	8.1%	i	-11.8%	5.9%	i	-3.5%
N#Cc1ccccc1OCCN1C(=O)c2ccccc2C1=O	-5.5%	i	-10.2%	19.1%	i	11.6µM*
O=C(NC(=S)N(Cc1ccccc1)Cc1ccccc1)c1ccccc1F	-11.1%	i	1.64µM*	-12.4%	i	19.1%
CN1/C(=C\C(=O)c2cccnc2)Sc2ccccc21	-8.9%	?	7.31µM*	-12.0%	i	28.4%
O=C(NCc1ccc(F)cc1)C1CCN(S(=O)(=O)c2ccc3c(c2)OCCCO3)CC1	-2.3%	?	1.8%	7.8%	i	11.1%
CCOc1ccc(NC(=O)Cn2cc(C(=O)c3ccccc3)c(=O)c3cc4c(cc32)OCO4)cc1	nt	i	nt	nt	i	nt
CC1=CC(=C(C#N)c2nc3ccccc3s2)C=C(C)N1CC1CCCO1 (configuration not stated)	-3.4%	i	23.1µM*	-2.3%	i	13µM*
CCOC(=O)c1c(-c2ccccc2)oc2ccc(OCC(O)CNCCN(C)C)cc12 (configuration not stated)	13µM*	?	18.9%	18.4µM*	?	?

Screening data (PubChem BioAssay)
